Our source for the inhibition values is PubChem BioAssay AID1789 (The Scripps Research Institute Molecular Screening Center, 2009).

Molecules are shown by their SMILES. Among all 290,000 compounds or so, about 2,700 (0.93%) were called active. The sample holds actives, similar compounds and a random draw of the others, so the mix is not that of the screen.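 How the source made its calls: active means inhibition above the screen-wide mean plus 3 SD, computed separately per campaign (cut at about 16% in these data); inactive means the rest.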

Usually inhibition stands for the drop in the measured response relative to a control, in per cent.

This assay deals with Heat shock protein HSP 90 (rabbit reticulocyte lysate; luciferase refolding). The assay can be described thus: inhibitors of HSP90 chaperone activity – cell lysate, luminescence, primary screen (AID 1789).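 Further: 0% = DMSO wells and 100% = 60 µM geldanamycin wells; inhibitors lower the luminescence because luciferase stays unfolded.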 To be noted: 3 h, at 5.6 µM, active compounds read high.
Turning to `Cc1ccc(-c2csc(NNC(=O)c3ccccc3)n2)cc1`, the inhibition was 0.18% (inactive).

Turning to `CCOC(=O)c1ccc(NC(=O)c2ccc(NC(=O)C3CCCO3)cc2)cc1` (stereo not given), the inhibition was -2.21% (inactive).

In the case of `C=CCSc1nsc(NC(=O)Nc2cccc(C(C)=O)c2)n1`, the inhibition was -1.06% (inactive).

Take `C=CCN(C(=O)Nc1ccc2c(c1)nc(C)n2C)c1ccccc1`: the inhibition is 2.61% (inactive).

On to `COc1ccc(N2CCN(C(=O)C3CCN(C(=O)c4ccccc4Cl)CC3)CC2)cc1`, for which the inhibition is 1.46% (inactive).

For `O=C(O)c1cccc(N=NN2CCCCCC2)c1`, the inhibition was 37.5% (active).

For the molecule `Cc1sc2ncn(CC(=O)NCCCC(=O)N3CCN(c4ccccc4F)CC3)c(=O)c2c1C`, the inhibition is -3.37% (inactive).

In the case of `O=C(Nc1cccc(Cl)c1)C1CCCN(c2cnccn2)C1` (stereo not given), the inhibition was -2.56% (inactive).

For the molecule `CC(C)Sc1ncnc2c1cnn2-c1ccccc1`, the inhibition was -2.09% (inactive).

Take `CCOC(=O)c1sc(NC(=O)c2sc(C)nc2C)nc1C`: the inhibition is 9.21% (inactive).

`CCOC(=O)C1CCN(Cc2c(C(=O)N3CCOCC3)nc3c(C)cccn23)CC1`: the inhibition is 13.2% (inactive).

As for `COCc1nnc(NC(=O)c2ccc3c(c2)OCO3)s1`, the inhibition was -2.47% (inactive).

On to `COc1cc(/C=C2/C(=O)NN(c3cccc(Cl)c3)C2=O)cc(Br)c1O`, for which the inhibition is 4.77% (inactive).

Take `COc1ccccc1CN1CCCC(N2CCN(c3ccc(F)cc3)CC2)C1` (stereo not given): the inhibition is -1.44% (inactive).

For the molecule `CC(=O)c1ccc(S(=O)(=O)N(C)CCCC(=O)N(C)Cc2ccccc2F)cc1`, the inhibition was 0.72% (inactive).

As for `c1c2c(cc3sc(N4CCCCC4)nc13)OCCO2`, the inhibition was 56.8% (active).

As for `Cc1cccc(C)c1Nc1nnc(SCC(=O)Nc2sccc2C#N)s1`, the inhibition is 3.59% (inactive).

In the case of `Cc1ccc(NC(=O)c2csc3c2CCCC3)cc1`, the inhibition is 1.71% (inactive).

In the case of `O=C(CCCc1ccccc1)NCc1ccccc1`, the inhibition is -2.48% (inactive).

Regarding `O=S(=O)(NC1CCCCC1N1CCN(c2ccccc2F)CC1)c1ccccc1` (stereo not given), the inhibition was 2.71% (inactive).

With `O=[N+]([O-])/C=C/c1ccc2c(ccn2Cc2ccccc2)c1`, the inhibition was 21.8% (active).

Regarding `Cc1ccccc1OCC(=O)N(Cc1cccc(F)c1)C1CCS(=O)(=O)C1` (stereo not given), the inhibition was -1.03% (inactive).

Consider `CCc1ccc(Nc2ncc3c(n2)CC(c2ccco2)CC3=O)cc1` (stereo not given), for which the inhibition was 22% (active).

With `COc1ccc(/C=N/OCC(=O)N(Cc2ccccc2)c2ccccc2C(=O)O)cc1`, the inhibition was -2.76% (inactive).

In the case of `CCOc1ccc(OCC(=O)Nc2c3c(nn2C(C)(C)C)CS(=O)(=O)C3)cc1`, the inhibition was 4.2% (inactive).

For the molecule `c1ccc(CN2CCC(N=C3NN=C(c4ccc5c(c4)OCCO5)CS3)CC2)cc1`, the inhibition was 13.2% (inactive).

For `CCN(C(=O)Cc1c(C(=O)O)n(CC)c2ccccc12)c1ccccc1C`, the inhibition was -6.6% (inactive).

For `CCn1c(CC(=O)Nc2ccccc2C)nnc1SCC(=O)NC1=NCCS1`, the inhibition was 3.37% (inactive).

`COc1ccc(-c2cn3ccsc3n2)cc1`: the inhibition is 6.4% (inactive).

Regarding `Cc1ccc(C)c(NS(=O)(=O)c2c(C)[nH]c(C)c2C(=O)N2CCCCC2)c1`, the inhibition is 3.8% (inactive).

With `Cc1cc(=O)oc2c1ccc1ccccc12`, the inhibition was -1.23% (inactive).

For `COc1ccc(C2=NN(c3nc4ccccc4s3)C(=O)C2)cc1`, the inhibition was 0.61% (inactive).

Regarding `Oc1ccc(-c2onc3ccc(Cl)cc23)cc1`, the inhibition is -0.76% (inactive).

Regarding `Cc1ccc(C(=O)OC(C)CN2CCOCC2)cc1` (stereo not given), the inhibition is -4.23% (inactive).

Regarding `O=C(Cn1ncc(N2CCCC2)c(Br)c1=O)c1ccc(Cl)cc1`, the inhibition was -0.91% (inactive).

`Cc1ccc(Nc2nc(-c3sc(NC(=O)c4ccccc4)nc3C)cs2)cc1`: the inhibition was 48.7% (active).

For the molecule `CC(C)c1nc2ccc(C(=O)O)cc2[nH]1`, the inhibition is 37.9% (active).

Consider `CCOc1c(Br)cc(/C=C2\C(=O)N(CCC#N)N=C2C)cc1OC`, for which the inhibition was 32.1% (active).

In the case of `Brc1ccc(-c2nnc(-c3ccccc3)o2)o1`, the inhibition is -0.79% (inactive).

Regarding `CCOC(=O)N1CCC(NC(=O)CCc2ccccc2)CC1`, the inhibition is 2.73% (inactive).

In the case of `Cc1cccc(NC(=O)Nc2ccc(OCc3ccccc3)cc2)n1`, the inhibition was -4.5% (inactive).

`CCOC(=O)C(C)Sc1nc2ccccc2c(=O)n1CC1CCCCC1` (stereo not given): the inhibition was 2.53% (inactive).

`COc1ccc(Sc2nc(-c3ccccc3)ncc2OC)cc1`: the inhibition was -2.08% (inactive).

On to `CSc1ccccc1NC(=O)c1cc(Cl)sc1Cl`, for which the inhibition is 2.29% (inactive).

In the case of `COc1ccccc1CNS(=O)(=O)c1c(C)[nH]c(C)c1C(=O)N1CCCCC1`, the inhibition is -3% (inactive).

On to `COc1ccc(-c2cn3ccc(C)cc3n2)cc1`, for which the inhibition was 61.9% (active).

Consider `C[n+]1cc(-c2ccccc2)oc1-c1ccccc1`, for which the inhibition was 0.81% (inactive).

Consider `Cc1ccc2[nH]c3c(=O)n(CC(=O)NCCc4ccc(Cl)cc4)ncc3c2c1`, for which the inhibition was -1.14% (inactive).

On to `Cc1ccc(-n2c(C)cc(C(=O)CN3C(=O)C(=O)N(C4CCCC4)C3=O)c2C)cc1`, for which the inhibition was -3.59% (inactive).

With `O=C(OC1CCOC1=O)c1ccc(-c2nc3ccccc3s2)s1` (stereo not given), the inhibition is 35.8% (active).

As to `c1ccc(-c2ccc3c(c2)NC(C2Nc4cc(-c5ccccc5)ccc4O2)O3)cc1` (stereo not given), the inhibition was 52.5% (active).

With `Nc1nnnn1/N=C/c1cccc(Br)c1`, the inhibition is -1.72% (inactive).

Take `Cc1nc2ccc(C(=O)N(C)CC3CCCN(CCc4ccc(Cl)cc4)C3)cc2[nH]1` (stereo not given): the inhibition was -8.86% (inactive).

For the molecule `O=C(Nc1ccc(N2CCOCC2)cc1)c1ccc2c(c1)OCO2`, the inhibition was 4.41% (inactive).

Take `COc1ccc(-c2cc(C(=O)N3CCN(c4ccc(F)cc4)CC3)no2)cc1`: the inhibition was -0.04% (inactive).

As to `COc1ccc(C(=O)/C=C/Nc2ccccn2)cc1`, the inhibition is 65.4% (active).

For the molecule `COc1cc2c(cc1OC)C(c1ccccc1Br)NC(=O)C2` (stereo not given), the inhibition is -0.82% (inactive).

For `Cc1ccc2c(C)c(C(=O)N(C)CCC3CCCCO3)oc2c1C` (stereo not given), the inhibition is -5.53% (inactive).

As for `Cc1ccc(-c2csc(N3CCN(c4cc5c(cc4Cl)nc(-c4ccncc4)n5CCOCCO)CC3)n2)cc1`, the inhibition is 0.37% (inactive).

Consider `COc1ccc2c(c1)C(NS(=O)(=O)OCC(Cl)(Cl)Cl)CCC2` (stereo not given), for which the inhibition is -3.42% (inactive).

`O=C(CCc1c[nH]c2ccccc12)NCCOc1ccccc1`: the inhibition was -0.52% (inactive).

Turning to `CC(C)CC[n+]1ccn(C2=C([O-])c3ccccc3C(=O)/C2=N\S(=O)(=O)c2ccccc2)c1`, the inhibition is 6.11% (inactive).

Regarding `C=CCN1CCN(C(=O)CCCc2ccccc2)CC1`, the inhibition is 39.7% (active).

Regarding `Cc1cc(N/C=C\C(=O)c2ccc(Cl)c(Cl)c2)no1`, the inhibition was -0.49% (inactive).

On to `COc1ccc(C(=O)N[C@H](C(=O)NCc2ccccc2)C(C)C)cc1`, for which the inhibition was -4.29% (inactive).
